Assay outcomes from PubChem BioAssay.
Shown are actives, neighbours in structure and some others; about 0.97% of the full set was active somewhere.
S1P4 antag – human S1P4 receptor antagonism; AID 1510; 220,000 tested, 0.26% active; inhibition, % at 4.98 µM; S1P4-expressing cells, antagonist mode, reporter read-out; in the data active = inhibition above about 29%
Target sequence (O95977 whole entry, looked up): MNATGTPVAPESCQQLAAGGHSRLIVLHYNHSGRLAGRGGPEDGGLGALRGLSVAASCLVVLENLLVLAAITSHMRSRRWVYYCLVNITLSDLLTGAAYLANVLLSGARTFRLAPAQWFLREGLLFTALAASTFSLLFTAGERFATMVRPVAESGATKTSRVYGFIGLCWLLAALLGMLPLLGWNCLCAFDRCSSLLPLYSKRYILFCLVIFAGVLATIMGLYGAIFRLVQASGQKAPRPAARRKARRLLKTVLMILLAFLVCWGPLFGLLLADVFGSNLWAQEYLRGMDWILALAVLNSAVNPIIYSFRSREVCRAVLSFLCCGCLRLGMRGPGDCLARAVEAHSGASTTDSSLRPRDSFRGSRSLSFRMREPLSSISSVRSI
Hsp70 act – Hsp70 transcriptional activation, primary screen; activation, % at 10 µM; AID 1203; HeLa Hsp70 promoter luciferase reporter, luminescence; scaled: vehicle 0, proteasome-inhibitor control 100%; 200,000 tested, 0.04% active;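 active = activation above the mean across all tested compounds plus 3 SD, cutoff set per campaign, cut at about 5.5% in these data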
S1P4 ag – agonists of human S1P4 receptor; activation, % at 4.98 µM; S1P4-expressing cell line, agonist reporter assay; AID 1509; O95977; 220,000 tested, 0.35% active; in the data active = activation above about 11%
AI-2 QS modul – Vibrio harveyi AI-2 quorum sensing modulation; Vibrio harveyi JMH597 AI-2 luminescence/OD600 ratio, 9 h; hits give low values; strain lacks LuxN and CqsS sensors; 0 = neutral-control median; 300,000 tested, 0.4% active; activity change, % at 7.5 µM; in the data active = activity change below about -75%, passing the limit was not always enough; inconclusive = no clear call, values can overlap the other calls;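 note: luminescence divided by OD600 gain over 9 h not by final OD600 alone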
S1P3 antag – blocks the human S1P3 receptor; AID 485; inhibition, % at 4.98 µM; CHO S1P3 NFAT-BLA reporter, FRET fluorescence, antagonist mode; 170,000 tested, 0.27% active; Q99500;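 active = inhibition above the plate cutoff, the mean inhibition of test wells on that plate plus 3 SD, cut at about 28% in these data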;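 note: cells challenged with S1P at its EC80 of 0.8 µM; blue over green emission ratio from cleaved BLA substrate after 4 h stimulation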
Target sequence (Q99500 whole entry, looked up): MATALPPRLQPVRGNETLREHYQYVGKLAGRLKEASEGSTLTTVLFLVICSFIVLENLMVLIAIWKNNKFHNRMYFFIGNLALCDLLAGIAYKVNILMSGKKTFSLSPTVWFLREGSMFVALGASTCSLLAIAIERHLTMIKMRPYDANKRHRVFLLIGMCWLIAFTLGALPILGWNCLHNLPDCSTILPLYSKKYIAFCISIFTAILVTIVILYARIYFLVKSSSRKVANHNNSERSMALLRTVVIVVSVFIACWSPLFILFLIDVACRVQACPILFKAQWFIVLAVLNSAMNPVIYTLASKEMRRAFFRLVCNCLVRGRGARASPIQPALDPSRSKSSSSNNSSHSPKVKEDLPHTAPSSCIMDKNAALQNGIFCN
S1P4 ag conf – human S1P4 agonism, confirmation; AID 1523; 740 tested, 7% active; activation, % at 4.98 µM; shares compounds with S1P4 ag; S1P4 agonist cell-based reporter assay; in the data active = activation above about 12%
S1P1 agonist – counter-screen for S1P4 agonists: agonists of human S1P1. S1P1 agonist cell-based assay, activation. 740 tested, 4% active. activation, % at 4.98 µM. shares compounds with S1P4 ag; in the data active = activation above about 21%
Of the large screens only hits and unclear results are named; the others gave an inactive call (follow-up assays come after a bar, where shown).

COc1ccc(CCNS(=O)(=O)CCNC(=O)c2ccc3c(c2)OCO3)cc1	none (no result: S1P4 antag, Hsp70 act, S1P4 ag, S1P3 antag)
O=c1ccc2cc(S(=O)(=O)N3CCN(c4ccc(Cl)cc4)CC3)ccc2o1	none (no result: S1P4 antag, Hsp70 act, S1P4 ag, S1P3 antag)
Cc1cc(=O)oc2cc3c(cc12)OCCN3	S1P4 ag 12 | S1P4 ag conf inactive | S1P1 agonist inactive
Cn1c(CSc2ncccn2)nnc1SCC(=O)N1CCCC1	none
O=C(O)c1ccc(N2C(=O)/C(=C/C=C/c3ccccc3)SC2=S)cc1	S1P4 ag 15 | S1P4 ag conf inactive | S1P1 agonist inactive
C=CCN1C(=O)/C(=c2\sc3nc(=O)c(Cc4ccccc4)nn3c2=O)c2ccccc21	S1P4 ag 27 (no result: Hsp70 act) | S1P4 ag conf inactive | S1P1 agonist inactive
C/C(=N\NC(=O)CC#N)c1cc2ccc(O)cc2oc1=O	S1P4 ag 57 | S1P4 ag conf inactive | S1P1 agonist inactive
Cc1nn(-c2ccccc2)c(Cl)c1/C=N/NS(=O)(=O)c1ccc(Br)cc1	S1P4 ag 51 | S1P4 ag conf inactive | S1P1 agonist inactive
COc1cc(/C=N/NC(=O)c2cccc(C)c2)ccc1OCC(=O)Nc1ccccc1	none (no result: S1P4 antag, Hsp70 act, S1P4 ag, S1P3 antag)
O=C(NCCc1ccc(F)cc1)Nc1ccccc1Cl	none (no result: S1P4 antag, Hsp70 act, S1P4 ag, S1P3 antag)
CCc1ccc(OC2=NS(=O)(=O)c3ccccc32)cc1	S1P4 ag 14 | S1P4 ag conf inactive | S1P1 agonist inactive
CC(C)C(C(=O)NCC1CCCO1)N(C(=O)CNS(=O)(=O)c1ccccc1)c1ccc(F)cc1 (stereo not drawn)	none (no result: S1P4 antag, Hsp70 act, S1P4 ag, S1P3 antag)
Cc1oc(-c2cc(F)ccc2F)nc1CN1CCN(C)C(=O)[C@@H]1C	S1P4 ag 15 | S1P4 ag conf inactive | S1P1 agonist inactive
Cc1c(C(=O)Nc2c(F)cc(F)cc2Br)sc2ncn(CC(=O)N3CCCC3)c(=O)c12	none (no result: S1P4 antag, Hsp70 act, S1P4 ag, S1P3 antag)
CC(C)N=c1scc(-c2ccco2)n1/N=C/c1ccc(O)c(O)c1	S1P4 ag 12 (no result: AI-2 QS modul, S1P3 antag) | S1P4 ag conf 22 | S1P1 agonist 55
COc1ccc(NS(=O)(=O)c2csc(C(N)=O)c2)cc1	none (no result: S1P4 antag, Hsp70 act, S1P4 ag, S1P3 antag)
CC/C(=N\O)c1c(O)c2c(n(-c3ccccc3)c1=O)CCCC2	S1P4 ag 22 | S1P4 ag conf inactive | S1P1 agonist inactive
CC(=O)Nc1nc(C(=O)Nc2c(C)n[nH]c2C)cs1	S1P4 ag 14 | S1P4 ag conf inactive | S1P1 agonist inactive
COc1ccc(NC(=O)CSc2nc3c(c(=O)n2-c2ccc(F)cc2)SCC3)c(OC)c1	S1P4 ag 13 | S1P4 ag conf inactive | S1P1 agonist inactive
COc1ccc(NC(=O)c2cc(C)nn2-c2ccccc2)cc1	none (no result: S1P4 antag, Hsp70 act, S1P4 ag, S1P3 antag)
C(=C\c1nccc2c1[nH]c1ccccc12)/c1ccccc1	S1P4 ag 11 (no result: Hsp70 act) | S1P4 ag conf inactive | S1P1 agonist inactive
NNC(=O)Cn1c(-c2ccccc2)cc(=O)n2ncnc12	none (no result: Hsp70 act)
CCOc1ccc(NC(=O)CCc2ccc(C)o2)cc1	none (no result: S1P4 antag, Hsp70 act, S1P4 ag, S1P3 antag)
Cc1ccc[n+](CC(=O)/C=C2\N(C)c3ccccc3C2(C)C)c1	none
Cc1cc2c(NS(=O)(=O)c3ccc(F)cc3)cccc2nn1	S1P4 ag 116 (no result: Hsp70 act) | S1P4 ag conf inactive | S1P1 agonist inactive
COC(=O)c1cc(NC(=O)c2ccc(OC)cc2)c(=O)oc1C	none
Cc1cc(C)cc(NC(=O)CSc2nnc(-c3ccc(S(=O)(=O)N4CCCC4)cc3)o2)c1	S1P4 ag 11 | S1P4 ag conf inactive | S1P1 agonist inactive
COc1ccc(NC(=O)CSc2nc(N)c3cc4c(nc3n2)CCCC4)cc1	S1P4 ag 11 | S1P4 ag conf inactive | S1P1 agonist inactive
CSc1nc(N)n2nc(C(C)(C)C)cc2n1	S1P4 ag 23 (no result: Hsp70 act) | S1P4 ag conf inactive | S1P1 agonist inactive
CCNS(=O)(=O)c1cc(OC)ccc1OC	S1P4 ag 16 (no result: S1P3 antag) | S1P4 ag conf inactive | S1P1 agonist inactive
CC(=O)Nc1ccc(NC(=O)c2oc3cc(C)c(C)cc3c2C)cc1	S1P4 ag 12 (no result: AI-2 QS modul) | S1P4 ag conf inactive | S1P1 agonist inactive
CCOC(=O)c1ccc(NC(=O)N2CCN(Cc3cccc(F)c3)CC2)cc1	S1P4 ag 17 | S1P4 ag conf inactive | S1P1 agonist inactive
O=C1c2cccc3c(N4CCCCC4)ccc(c23)C(=O)N1c1ccc(O)cc1	none
O=C(NC(=S)Nc1nc(-c2ccc(Br)cc2)cs1)c1ccco1	none
CCOCCCn1c(=NC(=O)c2cccs2)c(C#N)cc2c(=O)n3ccccc3nc21	S1P4 ag 15 (no result: Hsp70 act) | S1P4 ag conf inactive | S1P1 agonist 30
O=C(NC1CCN(Cc2ccccc2)CC1)c1cccc(Br)c1	none (no result: S1P4 antag, Hsp70 act, S1P4 ag, S1P3 antag)
COc1cccc(-n2nc(C(C)=O)c(C#N)c2-c2ccco2)c1	S1P4 ag 38 | S1P4 ag conf inactive | S1P1 agonist inactive
Nn1c(SCc2ccc(F)cc2)nnc1-c1cccnc1	none (no result: Hsp70 act)
CCOc1ccc(/C(O)=C/C(=O)C(=O)Nc2ccc(S(=O)(=O)NC(C)=O)cc2)cc1	S1P4 ag 12 | S1P4 ag conf inactive | S1P1 agonist inactive
c1ccc(CC2CCCNC2)cc1 (stereo not drawn)	S1P4 ag 49 | S1P4 ag conf inactive | S1P1 agonist inactive
CCOC(=O)c1sc(Nc2nc(OC)cc(OC)n2)nc1C	S1P4 ag 64 | S1P4 ag conf inactive | S1P1 agonist inactive
Cc1cccc[n+]1CC(=O)/C=C1\N(C)c2ccccc2C1(C)C	S1P4 ag 21 | S1P4 ag conf inactive | S1P1 agonist inactive
NNC(=O)C1SCCN1S(=O)(=O)c1ccc(Cl)cc1 (stereo not drawn)	none (no result: S1P4 antag, Hsp70 act, S1P4 ag, S1P3 antag)
O=[N+]([O-])c1cc([N+](=O)[O-])c2oc(-c3ccccc3)c(Br)c2c1O	none (no result: S1P4 antag, Hsp70 act, S1P4 ag, S1P3 antag)
CCC1(c2ccccc2)NC(=O)N(CC(=O)Nc2ccc3c(C)cc(=O)oc3c2)C1=O (stereo not drawn)	none (no result: S1P4 antag, Hsp70 act, S1P4 ag, S1P3 antag)
O=C(COC(=O)c1cn(-c2ccccc2)nc1-c1cccs1)NC1CC1	S1P4 ag 34 | S1P4 ag conf inactive | S1P1 agonist inactive
CCOCCCNS(=O)(=O)c1ccc(NC(=O)N2c3ccccc3Sc3ccccc32)cc1	S1P4 ag 34 (no result: S1P3 antag) | S1P4 ag conf inactive | S1P1 agonist inactive
C/C(CC(=O)Nc1ccc(OCc2ccccc2)cc1)=N\NC(=O)C(=O)Nc1cccc(C)c1	S1P4 ag 19 | S1P4 ag conf inactive | S1P1 agonist inactive
Cc1ccc(OC2=NS(=O)(=O)c3ccccc32)cc1	none (no result: S1P3 antag)
CCOC(=O)Cn1nc(C)c(NC(=O)COc2cccc(Cl)c2)c1C	S1P4 ag 12 | S1P4 ag conf inactive | S1P1 agonist inactive
CCOC(=O)c1cc(NC(=O)c2ccc(OC)cc2)c(=O)oc1-c1ccccc1	S1P4 ag 22 (no result: S1P3 antag) | S1P4 ag conf inactive | S1P1 agonist inactive
CC(Oc1ccc2c3c(c(=O)oc2c1)CCC3)C(=O)NCc1cccnc1 (stereo not drawn)	none (no result: S1P4 antag, Hsp70 act, S1P4 ag, S1P3 antag)
Cc1cccc(CN(C(=S)Nc2c(C)cccc2C)c2cccnc2)c1	S1P4 ag 18 | S1P4 ag conf inactive | S1P1 agonist inactive
CN1CCN(Cc2c(O)ccc3cc(Br)ccc23)CC1	S1P4 ag 32 | S1P4 ag conf inactive | S1P1 agonist inactive
Cc1ccc(C)c(NC(=O)C2CCN(S(=O)(=O)c3ccc4c(c3)NC(=O)CO4)CC2)c1	none (no result: S1P4 antag, Hsp70 act, S1P4 ag, S1P3 antag)
CCn1c(=O)c2cc(C(=O)N(C)c3ccccc3F)sc2c2ccccc21	S1P4 ag 21 (no result: Hsp70 act) | S1P4 ag conf inactive | S1P1 agonist inactive
